Screens from PubChem.
Only some compounds are listed: those with a hit (about 4.5% of all), similar ones and a draw of the others.
Mdm2-MdmX inh – inhibitors of human Mdm2-MdmX association, primary screen, cell-based, luminescence, split luciferase, SaOS-2, uHTS; 330,000 tested, 3% active; inhibition, % at 8 µM; Protein Mdm4 (Homo sapiens) + E3 ubiquitin-protein ligase Mdm2 (Homo sapiens), …; SaOS-2 split-luciferase Mdm2/MdmX complementation;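 active = inhibition of at least 50% at 8 µM in the primary screen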
Target sequence (O15151 whole entry, looked up): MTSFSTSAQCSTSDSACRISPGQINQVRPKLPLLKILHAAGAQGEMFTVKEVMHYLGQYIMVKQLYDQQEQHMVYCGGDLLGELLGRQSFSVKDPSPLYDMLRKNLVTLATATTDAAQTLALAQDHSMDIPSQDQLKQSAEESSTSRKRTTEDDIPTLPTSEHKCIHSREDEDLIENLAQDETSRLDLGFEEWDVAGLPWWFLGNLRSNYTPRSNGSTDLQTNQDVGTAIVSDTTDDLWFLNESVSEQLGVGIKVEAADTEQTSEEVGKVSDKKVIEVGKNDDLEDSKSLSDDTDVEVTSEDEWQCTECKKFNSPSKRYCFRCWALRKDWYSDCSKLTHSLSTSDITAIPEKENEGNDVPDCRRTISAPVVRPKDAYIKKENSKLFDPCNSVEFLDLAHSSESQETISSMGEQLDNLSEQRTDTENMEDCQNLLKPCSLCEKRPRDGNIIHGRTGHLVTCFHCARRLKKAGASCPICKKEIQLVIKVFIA
Target sequence (Q00987 whole entry, looked up): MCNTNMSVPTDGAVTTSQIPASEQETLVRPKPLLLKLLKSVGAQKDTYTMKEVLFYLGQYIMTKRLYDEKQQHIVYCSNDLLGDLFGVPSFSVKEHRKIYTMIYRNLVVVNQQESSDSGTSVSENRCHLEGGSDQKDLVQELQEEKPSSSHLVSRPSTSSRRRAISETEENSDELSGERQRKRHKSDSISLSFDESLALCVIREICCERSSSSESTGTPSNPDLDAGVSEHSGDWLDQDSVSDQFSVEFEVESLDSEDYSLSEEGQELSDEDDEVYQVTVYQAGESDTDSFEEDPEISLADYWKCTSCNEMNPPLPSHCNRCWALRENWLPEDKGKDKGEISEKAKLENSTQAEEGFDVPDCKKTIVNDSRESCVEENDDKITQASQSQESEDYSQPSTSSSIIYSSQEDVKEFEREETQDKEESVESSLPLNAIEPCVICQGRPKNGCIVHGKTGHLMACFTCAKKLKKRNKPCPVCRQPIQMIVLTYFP
697 NFkB inh – inhibitors of PMA/ionomycin-induced NF-kB reporter, 697 cells, primary screen, B-cell NF-kB inhibitor project, cell-based, luminescence, uHTS; 697 B-cell NF-kB luciferase reporter, 16 h; inhibition, % at 4 µM; 330,000 tested, 0.33% active; in the data active = inhibition above about 35%
Gli-Sufu antag – Gli-Sufu pathway antagonists, primary screen, luciferase luminescence, Sufu-KO-LIGHT cells, uHTS. inhibition, % at 5 µM. Sufu-KO-LIGHT fibroblasts, Gli luciferase reporter luminescence. AID 588413, 2011. 340,000 tested, 0.74% active;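 active = inhibition above about 55%, limit read from the data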;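 also: 0% = DMSO-treated cells and 100% = wells with medium but no cells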
Jurkat NFkB inh – inhibitors of induced NF-kB luciferase reporter, primary screen, TCR NF-kB activation inhibitor project, cell-based, luminescence, uHTS | Jurkat, PMA/ionomycin-induced NF-kB luciferase reporter | inhibition, % at 4 µM | 330,000 tested, 0.53% active; in the data active = inhibition above about 50%
CSC inhib – cancer stem cell viability inhibitors, primary screen, luminescence. cancer stem cell-like cells viability. inhibition, % at 7.5 µM. 300,000 tested, 1.1% active. AID 2717, 2010; in the data active = inhibition above about 75%; tested in HMLE shEcad cells
Beta cell apopt – inhibitors of cytokine-induced beta cell apoptosis, primary screen, luminescence. protection from apoptosis, % (test concentration not listed). 300,000 tested, 0.8% active. INS-1E cytokine-induced death, ATP luminescence, 48 h; percent of positive-control rescue, neutral wells zero. AID 435005, 2010;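 active = Every replicate reaches about 75%, or at least half do and their mean reaches it too, limit read from the data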;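 also: 0% = cytokine-treated negative control wells and 100% = positive control rescue; higher means more ATP so stronger rescue from cytokine killing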
Gli antag conf – Gli-SUFU pathway antagonists, confirmation, single concentration, luciferase luminescence, Sufu-KO-LIGHT cells; shares compounds with Gli-Sufu antag; Gli luciferase reporter; inhibition, % at 5 µM; 2,500 tested, 40% active;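 active = mean inhibition at 5 µM reaching about 45%, limit read from the data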;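 also: plate controls were DMSO-treated cells for no effect and wells lacking cells for full effect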
Gli cytotox – cytotoxicity in Sufu-KO-LIGHT cells, confirmation, cytotoxicity control for Gli-SUFU antagonist project, cell-based, ATP luminescence, single concentration; shares compounds with Gli-Sufu antag; cytotoxicity, % at 5 µM; 2,500 tested, 32% active; AID 651994, 2013;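 active = mean cytotoxicity at 5 µM above about 25%, limit read from the data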;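 also: cells exposed to compound overnight for roughly 16 to 18 hours; plate controls were DMSO wells with cells for no effect and medium without cells for full effect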
Wnt3a counter – Wnt3a reporter signal inhibition, confirmation, counter-screen for Gli-SUFU antagonist project, Wnt-LIGHT cells, luminescence, single concentration; shares compounds with Gli-Sufu antag; Wnt3a-driven luciferase reporter; inhibition, % at 6.25 µM; 2,500 tested, 20% active;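 active = mean inhibition above about 25%, limit read from the data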
* marks the source's active call; other numbers are inactive results; x = no result given.

SMILES	Mdm2-MdmX inh	697 NFkB inh	Gli-Sufu antag	Jurkat NFkB inh	CSC inhib	Beta cell apopt	Gli antag conf	Gli cytotox	Wnt3a counter
O=C(NCc1ccccc1F)c1ccncc1	24	7	7	1	0	2	x	x	x
Cn1nc(CC(=O)NCc2ccc(C(F)(F)F)cc2)c2ccccc2c1=O	34	-28	55*	30	-3	34	52*	25*	17
Cc1ccccc1CN1CCc2cc([N+](=O)[O-])ccc21	34	3	19	16	3	-3	x	x	x
CCC(C(=O)NCCN1CCN(C)CC1)n1c(C)c2cnn(-c3ccccc3)c(=O)c2c1C (stereo not given)	5	0	94*	2	0	-2	10	24	-9
Cc1c(C(=O)OCC(=O)N2CC(=O)Nc3ccccc32)oc2ccccc12	-9	-3	94*	-11	-8	0	12	14	-35
FC(F)(F)c1nc(N2CCCC2)ncc1-c1nnnn1-c1ccc(Cl)cc1	30	-41	54	7	19	33	54*	45*	20
Cc1cccn2c(=O)c3cc(S(=O)(=O)c4ccccc4)c(=N)n(Cc4cccnc4)c3nc12	-5	-18	9	-4	x	9	x	x	x
O=C(CSc1nc2ccccc2s1)NCc1cc([N+](=O)[O-])ccc1O	12	24	-4	4	18	7	x	x	x
COc1ccc(C(=O)C2CCCN(S(=O)(=O)c3ccccc3F)C2)c(C)c1 (stereo not given)	7	-20	-21	-1	-6	-8	x	x	x
NNC(=O)c1[nH]c2ccc(Br)cc2c1-c1ccccc1	4	29	-1	20	52	-11	x	x	x
FC(F)(F)c1ccc(N2CCN(c3cc(-c4ccccc4)nc4ncnn34)CC2)nc1	45	-10	57*	20	x	x	49*	10	-64
O=C(Nc1ccc(N2CCOCC2)c(S(=O)(=O)Nc2ccccc2Cl)c1)c1ccc(=O)[nH]n1	x	x	2	x	x	x	x	x	x
CCOC(=O)C1=C(C)N(c2ccccc2)C(=O)C1	2	-11	76*	-6	-3	x	24	11	6
CCC(C)Sc1ccc([C@@H]2[C@@H]3C(=O)N(CC)C(=O)[C@@H]3[C@]3(C(=O)OC)CCCCN23)cc1 (stereo not given in full)	32	-6	-7	-1	x	0	x	x	x
O=C(CSc1ccc2nnc(-c3cccnc3)n2n1)NCc1ccco1	28	0	82*	2	4	-3	13	17	-10
Cc1c(-c2ccccc2)c(-c2ccc(OCCN(C)C)cc2)n2ccccc12	x	x	-17	x	x	x	x	x	x
CN(c1ccccc1)S(=O)(=O)c1ccc(Cl)c(C(=O)OCC(=O)c2c(N)n(C)c(=O)n(C)c2=O)c1	x	x	4	x	x	x	x	x	x
O=C(Nc1ccccc1Cl)C1CCCN(S(=O)(=O)c2cccc3cccnc23)C1 (stereo not given)	7	12	76*	4	2	-2	29	9	3
COc1cc2c(c(OC)c1OC)-c1ccc(OC)c(=O)cc1C(NC(=O)c1ccccc1)CC2 (stereo not given)	x	x	45	x	x	x	x	x	x
CCN(CC)CCN(C(=O)Cn1nnc(-c2ccc(C)o2)n1)C(C(=O)NC1CCCC1)c1ccc(F)cc1 (stereo not given)	-14	-1	0	6	x	x	x	x	x
N#CC1(NC(=O)CSc2nnc3n2CCCCC3)CCCCC1	19	-1	-1	-6	21	3	x	x	x
Cn1cnc2c1c(=O)n(Cc1cccc(Cl)c1)c(=O)n2C	20	1	-5	-2	-5	-3	x	x	x
COc1ccc2nc3oc(C(=O)N4CCN(c5ccccc5F)CC4)cc3cc2c1	16	-12	1	0	2	6	x	x	x
S=C(Nc1ccccc1)N1CCC(Cc2ccccc2)CC1	7	-6	53	20	-10	x	66*	27*	22
COc1ccc(CNC(=O)C2CCN(S(=O)(=O)N3CCC4(CC3)OCCO4)CC2)c(OC)c1	-3	-25	99*	-19	12	-4	3	-12	-23
SMILES	Mdm2-MdmX inh	697 NFkB inh	Gli-Sufu antag	Jurkat NFkB inh	CSC inhib	Beta cell apopt	Gli antag conf	Gli cytotox	Wnt3a counter
CCCCn1c(N)c(N(CC(C)C)C(=O)CN2C(=O)NC3(CCC(C(C)(C)CC)CC3)C2=O)c(=O)[nH]c1=O (stereo not given)	x	x	19	x	x	x	x	x	x
CNC(=O)COc1coc(CN2CCN(c3cccc(Cl)c3)CC2)cc1=O	20	-6	48	-12	3	-1	x	x	x
Nc1cc(=O)[nH]c(=O)n1CCc1ccccc1	-26	13	35	-7	-8	-7	x	x	x
CCCn1c(SCC(=O)NC2CCCCC2)nnc1C1CC1	18	-11	-4	-16	-2	x	x	x	x
Cc1cccc(N(CC(=O)NC(C)(C)C)C(=O)CCC(=O)Nc2nccs2)c1	9	5	-12	5	-36	-1	x	x	x
c1cn2c(NC3CCCC3)c(-c3ccc(N4CCOCC4)cc3)nc2cn1	14	-31	-42	2	-9	9	x	x	x
CSc1nnc(Cn2c(=O)sc3ccccc32)n1-c1ccccc1C	11	-12	52	6	5	-7	24	0	-4
CC(=O)N(C)c1cccc(-c2ccc3nnc(C)n3n2)c1	-7	19	56*	-3	x	x	16	2	23
Cn1c(N)c(C(=O)COC(=O)Cc2cccc(C(F)(F)F)c2)c(=O)n(C)c1=O	-2	-3	-18	-10	-17	-3	x	x	x
O=S(=O)(c1ccc(Cl)cc1)N1CCN(c2ncnc3sccc23)CC1	12	-30	50	12	12	83*	46*	21	35*
